Values joined by “and” are separate entries in the source; they are usually repeats but may differ in a detail not shown here. Equal values may be shown once. Active and inactive are the calls of the source.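 How the source made its calls, unless noted: active means compounds whose cell count with miR-34 switched on is under 0.7 times the count with it off; inactive means the rest.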
How the values were obtained:
[1] = compounds altering viability of human ES cells (AID 493140; call rule not given here;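 further: cells exposed to compounds for four days before counting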); conditions: human embryonic stem cell survival screen; stronger effect = higher value
[2] = P. berghei load reduction in hepatocytes – cell-based, HepG2, luciferase luminescence, HepG2 viability, primary screen (AID 624349; in the data active means parasite load remaining mostly below about 12%, no sharp cut-off; inactive means mostly above about 10%;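 further: 100% = mean of DMSO negative control wells on the same plate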); conditions: P. berghei liver stage in HepG2, luciferase luminescence, concentration not given here; parasite load remaining: stronger effect = lower value; viability: measured here: HepG2 viability without parasites
[3] = Wnt pathway potentiators raising nuclear beta-catenin – imaging, WNT3A-conditioned medium, mouse C2C12, NPC library, primary screen (AID 1117326; in the data active means nuclear beta-catenin stimulation mostly above about 4.2%, no sharp cut-off; inactive means mostly below about 10%); conditions: stronger effect = higher value
[4] = stimulators of insulin release from INS-1E, primary screen, cell-based, 5 mM glucose, NPC library (AID 1117329;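 active means compound raises insulin release from rat beta cells at 5 mM glucose, no numeric limit stated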); conditions: rat INS-1E insulin secretion, at 10 µM, stronger effect = higher value
[5] = growth inhibition of GSK3B-pretreated HCT116 cells – cell-based, CellTiter-Glo, 0.2 to 20 µM (AID 1117336;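 active means compounds lowering colon cancer cell viability after pretreatment blocking the GSK3B kinase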); conditions: HCT116 viability after GSK3B inhibitor, at 20 µM, stronger effect = higher value
[6] = inhibition of endothelial tube formation, primary screen, imaging, VEGF stimulated, CD31 staining, tube area, NPC library (AID 1117340;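 active means compound that reduces growth-factor-driven endothelial tube area in a mixed cell culture, no cutoff stated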); conditions: VEGF-stimulated ADSC/ECFC co-culture, at 10 µM, stronger effect = higher value
[7] = GLP1 release stimulators, primary, NCI-H716, NPC library (AID 1117341;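 active means compound raises GLP1 secretion from the human gut endocrine cells, with no numeric limit stated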); conditions: NCI-H716 cells, at 10 µM, stronger effect = higher value
[8] = HCT116 colon cancer cell growth inhibition, primary screen, CellTiter-Glo luminescence, NPC library (AID 1117342;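 active means compounds that lower survival of HCT116 colon cancer cells in the luminescence readout, no numeric limit stated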); conditions: at 20 µM (top of the series)
[9] = reduced SW480 viability measured with CellTiter-Glo, NPC library, primary (AID 1117343;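 active means compounds that lower viability of the colon cancer cells in the luminescence readout, with no numeric limit stated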); conditions: CellTiter-Glo luminescence; at 20 µM (top of the series) unless noted
[10] = NPC library primary testing for decreased DLD-1 cell viability via CellTiter-Glo (AID 1117346;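 active means compounds that lower survival of DLD-1 colon cancer cells in the luminescence readout, no cutoff given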); conditions: DLD-1 viability, CellTiter-Glo luminescence; at 20 µM (top of the series)
[11] = EMT-state selective cytotoxicity in co-culture – imaging, PC-3E GFP, TEM4-18 mCherry, primary screen (AID 1345086;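 active means compounds killing one labelled cell type while sparing the other, by normalised counts and ratio limits, not self-fluorescent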;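 on all read-outs here: cells exposed to compound for 72 h before imaging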;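 on red/green cell ratio (normalised): normalised mesenchymal count divided by normalised epithelial count so high means epithelial killing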); conditions: PC-3E GFP / TEM4-18 mCherry co-culture, imaging cell counts, at 1 µM; for red/green cell ratio (normalised): actives lie on both sides, counts scaled to control wells, 1 = unselective
[12] = viability loss with induced miR-34 in A549 – imaging, A549 dox-inducible miR-34, nuclei and caspase counts, primary screen (AID 1347080); conditions: A549 miR-34 inducible, Hoechst nuclei count, 48 h
[13] = MELAS cybrid and Rieske KO viability enhancers – cell-based, MELAS cybrids, Rieske KO mouse fibroblasts, CellTiter-Glo, primary screen (AID 1508586;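 active means mean z-score across replicates of 1.96 or higher in either the MELAS or the Rieske mutant cell line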;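 further: z relative to plate mean and SD of compound and empty wells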); conditions: low glucose
[14] = molecular target: NAD(+) hydrolase SARM1 (Homo sapiens) (UniProt Q6SZW1); test: blocking NAD cleavage by SARM1 SAM-TIR – cell lysate, NAD-Glo luminescence (AID 1508614;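 active means compound whose remaining NAD level is above about 45 nM, limit read from the data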); conditions: SAM-TIR HEK293T lysate NADase, at 1 µM, stronger effect = higher value
[15] = growth inhibition, single agent or in combination, cell-based, chromothripsis tumors, cisplatin or BGB combos (AID 1671449; in the data active means inhibition above about 80%;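 further: cells exposed for 96 hours; 0% = vehicle DMSO and 100% = killing by high DMSO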); conditions: LFS_MB_P medulloblastoma cells
[16] = growth inhibition, single agent and combos, cell-based, chromothripsis tumors, cisplatin or BGB combos (AID 1671450; in the data active means inhibition above about 80%;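 further: cells exposed to compound for four days; 0% = vehicle DMSO and 100% = cell killing by high DMSO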); conditions: HDN33 neuroblastoma cells, stronger effect = higher value
[17] = growth inhibition, single agents and combos, ICB984, cell-based, cisplatin or BGB combos, synergistic combos for chromothripsis tumors (AID 1671451; call rule not given here;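 further: cells exposed for 96 hours before readout; 0% = vehicle DMSO and 100% = killing by high DMSO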); conditions: ICB984 medulloblastoma cells, drug combinations, stronger effect = higher value
[18] = growth inhibition, single agents and combos, HTB85, cell-based, BGB or cisplatin IC20 combos, synergistic combos for chromothripsis tumors (AID 1671453; in the data active means inhibition above about 80%;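 further: cells exposed for 96 hours before readout; 0% = vehicle DMSO and 100% = high DMSO killing control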); conditions: HTB85 osteosarcoma cells, drug combinations, stronger effect = higher value
[19] = growth inhibition, MDA-MB-436, cell-based, BGB or cisplatin combos, synergistic combos for chromothripsis tumors (AID 1671458; call rule not given here;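 further: cells exposed for 96 hours; 0% = vehicle DMSO and 100% = killing by high DMSO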); conditions: MDA-MB-436 breast carcinoma growth inhibition, drug combinations, stronger effect = higher value
[20] = measured here: epithelial PC-3E GFP cell survival
[21] = measured here: mesenchymal TEM4-18 mCherry cell survival
[22] = stronger effect = lower value, cell number ratio, induced over uninduced
[23] = measured here: relative caspase fold change +Dox/-Dox
[24] = measured here: total cells with miR-34 induction, stronger effect = lower value
[25] = measured here: total cells without miR-34 induction
[26] = MELAS cybrid survival, CellTiter-Glo 48 h, stronger effect = higher value
[27] = Rieske KO mouse fibroblast survival, CellTiter-Glo 72 h

NAD(+) hydrolase SARM1 (Homo sapiens), sequence (Q6SZW1 whole entry, looked up): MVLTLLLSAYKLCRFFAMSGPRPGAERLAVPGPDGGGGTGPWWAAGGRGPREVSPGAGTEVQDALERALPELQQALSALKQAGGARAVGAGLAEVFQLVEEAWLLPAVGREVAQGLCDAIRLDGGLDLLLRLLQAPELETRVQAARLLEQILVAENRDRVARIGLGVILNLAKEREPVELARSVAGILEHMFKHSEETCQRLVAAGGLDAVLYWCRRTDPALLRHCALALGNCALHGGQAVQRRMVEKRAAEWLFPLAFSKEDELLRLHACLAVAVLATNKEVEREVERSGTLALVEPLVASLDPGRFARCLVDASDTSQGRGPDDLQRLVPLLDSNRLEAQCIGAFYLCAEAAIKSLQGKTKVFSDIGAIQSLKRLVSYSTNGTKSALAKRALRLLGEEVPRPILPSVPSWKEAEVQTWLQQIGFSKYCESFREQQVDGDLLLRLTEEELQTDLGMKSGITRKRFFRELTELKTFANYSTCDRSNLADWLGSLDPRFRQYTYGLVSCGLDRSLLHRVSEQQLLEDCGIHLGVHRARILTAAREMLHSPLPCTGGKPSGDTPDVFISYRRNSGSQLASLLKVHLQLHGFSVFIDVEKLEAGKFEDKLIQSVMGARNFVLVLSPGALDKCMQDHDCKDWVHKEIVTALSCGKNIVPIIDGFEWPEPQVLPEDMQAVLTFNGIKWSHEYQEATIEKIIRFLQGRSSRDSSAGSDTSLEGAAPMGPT

O=C(CCCN1CCC(O)(c2ccc(Br)cc2)CC1)c1ccc(F)cc1
survival [1]: 1.83 (inactive)
parasite load remaining [2]: 37.2% (inactive) and 72.5% (inactive) and 17.9% (inactive)
viability [2]: 92.9% and 75.9% and 90.4%
nuclear beta-catenin stimulation ([3]; at 10 µM): 10.3% (inactive)
nuclear beta-catenin stimulation ([3]; stimulation, at 2 µM): 1.8%
insulin secretion stimulation [4]: 5.6% (active)
viability decrease [5]: -4.9% (inactive)
tube area decrease [6]: 24.2% (inactive)
GLP1 secretion stimulation [7]: 2.1% (inactive)
inhibition of viability [8]: 46.1% (inactive)
viability decrease (inhibition) [9]: 93.1% (active)
viability decrease (inhibition) [10]: 54.3% (active)
red/green cell ratio (normalised) [11]: 0.73 (inactive)
normalised cell number [11, 20]: 1.27
normalised cell number [11, 21]: 0.93
fold change [12, 22]: 0.861 (inactive) and 0.851 (inactive)
fold change [12, 23]: 1.31 and 4.03
cell count [12, 24]: 8070 and 10200
cell count [12, 25]: 9380 and 12000
z-score [13, 26]: 0.333 (inactive)
z-score [13, 27]: 0.0415
remaining NAD [14]: 10 nM (inactive)

NCCc1ccn[nH]1
survival [1]: 17.5 (inactive)
parasite load remaining [2]: 35.3% (inactive) and 97.6% (inactive)
viability [2]: 49.8% and 93.1%
nuclear beta-catenin stimulation ([3]; at 10 µM): 1% (inactive)
nuclear beta-catenin stimulation ([3]; stimulation, at 2 µM): 0.9%
insulin secretion stimulation [4]: -1.5% (inactive)
viability decrease [5]: -5% (inactive)
tube area decrease [6]: -21.4% (inactive)
GLP1 secretion stimulation [7]: 1.1% (inactive)
inhibition of viability [8]: -8.9% (inactive)
viability decrease (inhibition) [9]: 12.5% (inactive)
viability decrease (inhibition) [10]: -9.4% (inactive)
red/green cell ratio (normalised) [11]: 0.76 (inactive)
normalised cell number [11, 20]: 1.25
normalised cell number [11, 21]: 0.95
fold change [12, 22]: 0.91 (inactive)
fold change [12, 23]: 1.36
cell count [12, 24]: 9040
cell count [12, 25]: 9920
z-score [13, 26]: 0.417 (inactive)
z-score [13, 27]: 0.115
remaining NAD [14]: 10 nM (inactive)

CCCCOC(=O)c1ccc(O)cc1
survival [1]: 2.33 (inactive)
parasite load remaining [2]: 105% (inactive) and 43.2% (inactive)
viability [2]: 94.2% and 99.8%
nuclear beta-catenin stimulation ([3]; at 10 µM): 1.7% (inactive)
nuclear beta-catenin stimulation ([3]; stimulation, at 2 µM): 1.9%
insulin secretion stimulation [4]: 4.6% (inactive)
viability decrease [5]: -64.4% (inactive)
tube area decrease [6]: 17% (inactive)
GLP1 secretion stimulation [7]: -6.3% (inactive)
inhibition of viability [8]: 15% (inactive)
viability decrease (inhibition) [9]: 67.9% (active)
viability decrease (inhibition) [10]: 9.6% (inactive)
red/green cell ratio (normalised) [11]: 1.09 (inactive)
normalised cell number [11, 20]: 1.43
normalised cell number [11, 21]: 1.56
fold change [12, 22]: 0.899 (inactive) and 0.857 (inactive)
fold change [12, 23]: 1.34 and 7.37
cell count [12, 24]: 8710 and 10100
cell count [12, 25]: 9690 and 11800
z-score [13, 26]: 0.705 (inactive)
z-score [13, 27]: -0.347
remaining NAD [14]: 10 nM (inactive)

CN(C(=O)C(Cl)Cl)c1ccc(OC(=O)c2ccco2)cc1
survival [1]: 6 (inactive)
parasite load remaining [2]: 89.8% (inactive) and 59.5% (inactive)
viability [2]: 98.9% and 106%
nuclear beta-catenin stimulation ([3]; at 10 µM): 16.4% (inactive)
nuclear beta-catenin stimulation ([3]; stimulation, at 2 µM): 2.6%
insulin secretion stimulation [4]: 0.3% (inactive)
viability decrease [5]: -11.8% (inactive)
tube area decrease [6]: 13.6% (inactive)
GLP1 secretion stimulation [7]: 0.9% (inactive)
inhibition of viability [8]: -9.5% (inactive)
viability decrease (inhibition) [9]: 4.3% (inactive)
viability decrease (inhibition) [10]: -2.6% (inactive)
red/green cell ratio (normalised) [11]: 1.01 (inactive)
normalised cell number [11, 20]: 0.98
normalised cell number [11, 21]: 0.99
fold change [12, 22]: 0.855 (inactive) and 0.819 (inactive)
fold change [12, 23]: 1.35 and 4.27
cell count [12, 24]: 9270 and 10300
cell count [12, 25]: 10800 and 12500
z-score [13, 26]: 0.57 (inactive)
z-score [13, 27]: -0.472
remaining NAD [14]: 10 nM (inactive)

O=C(Oc1ccccc1C(=O)O)c1ccccc1O
parasite load remaining [2]: 63.4% (inactive)
viability [2]: 139%
nuclear beta-catenin stimulation ([3]; at 10 µM): 0.1% (inactive)
nuclear beta-catenin stimulation ([3]; stimulation, at 2 µM): 0.1%
insulin secretion stimulation [4]: -0.5% (inactive)
viability decrease [5]: 13.4% (inactive)
tube area decrease [6]: 3.9% (inactive)
GLP1 secretion stimulation [7]: -0.4% (inactive)
inhibition of viability [8]: 0.8% (inactive)
viability decrease (inhibition) [9]: 16.6% (inactive)
viability decrease (inhibition) [10]: 24.3% (inactive)
red/green cell ratio (normalised) [11]: 1.15 (inactive)
normalised cell number [11, 20]: 1.17
normalised cell number [11, 21]: 1.35
fold change [12, 22]: 0.931 (inactive) and 0.896 (inactive)
fold change [12, 23]: 1.03 and 3.07
cell count [12, 24]: 8500 and 11000
cell count [12, 25]: 9120 and 12300
z-score [13, 26]: -0.0904 (inactive)
z-score [13, 27]: -0.293
remaining NAD [14]: 10 nM (inactive)

O=c1cc[nH]c(=O)[nH]1
nuclear beta-catenin stimulation ([3]; at 10 µM): 2.3% (inactive)
nuclear beta-catenin stimulation ([3]; stimulation, at 2 µM): 0.3%
insulin secretion stimulation [4]: 0% (inactive)
viability decrease [5]: 0.75% (inactive)
tube area decrease [6]: -14.5% (inactive)
GLP1 secretion stimulation [7]: -2.6% (inactive)
inhibition of viability [8]: 1% (inactive)
viability decrease (inhibition) [9]: 8% (inactive)
viability decrease (inhibition) [10]: 3.55% (inactive)
red/green cell ratio (normalised) [11]: 1.11 (inactive)
normalised cell number [11, 20]: 1.05
normalised cell number [11, 21]: 1.16
fold change [12, 22]: 0.956 (inactive) and 0.943 (inactive)
fold change [12, 23]: 0.736 and 0.726
cell count [12, 24]: 8740 and 8670
cell count [12, 25]: 9140 and 9190
z-score [13, 26]: -0.276 (inactive)
z-score [13, 27]: -0.187
remaining NAD [14]: 10 nM (inactive)
inhibition ([15]; at 0.5 µM, stronger effect = higher value): -22.6% (inactive)
inhibition ([15]; measured here: combination with BGB IC20, at 0.005 µM): -16.6%
inhibition ([15]; measured here: combination with BGB IC40, at 0.005 µM): -38.5%
inhibition ([15]; measured here: combination with BGB IC40, at 0.05 µM): -9.29%
inhibition ([15]; measured here: combination with cisplatin, at 0.5 µM, stronger effect = higher value): -28.9%
inhibition ([15]; measured here: combination with cisplatin, at 5 µM, stronger effect = higher value): -19.9%
inhibition ([16]; BGB combo, at 5 µM): -47.9%
inhibition ([16]; at 0.5 µM): -41.6% (inactive)
inhibition ([16]; cisplatin combo, at 5 µM): -56.4%
inhibition ([16]; measured here: with BGB IC20 combination, at 0.5 µM): -36.5%
inhibition ([16]; measured here: with cisplatin IC20 combination, at 0.5 µM): -23.5%
inhibition ([16]; single agent, at 5 µM): -52%
inhibition ([17]; BGB IC20 combo, at 0.005 µM): -14.6%
inhibition ([17]; BGB IC40 combo, at 0.005 µM): -47.1%
inhibition ([17]; BGB IC40 combo, at 0.05 µM): -28.5%
inhibition ([17]; at 0.5 µM): -27% (inactive)
inhibition ([17]; cisplatin combo, at 0.05 µM): -28.5%
inhibition ([17]; cisplatin combo, at 0.5 µM): -48.6%
inhibition ([17]; cisplatin combo, at 5 µM): -27.5%
inhibition ([17]; measured here: 5 uM single agent, at 5 µM): -5.8%
inhibition ([18]; at 0.5 µM): -37.5% (inactive)
inhibition ([18]; measured here: with BGB IC20, at 0.5 µM): -69.8%
inhibition ([18]; measured here: with BGB IC20, at 5 µM): -35.2%
inhibition ([18]; measured here: with cisplatin IC20, at 0.5 µM): -26.2%
inhibition ([18]; measured here: with cisplatin IC20, at 5 µM): -33.2%
inhibition ([18]; single agent, at 5 µM): -19.7%
inhibition ([19]; at 0.5 µM): -27.5% (inactive)
inhibition ([19]; measured here: BGB combination, at 0.5 µM): -30.5%
inhibition ([19]; measured here: BGB combination, at 5 µM): -26.1%
inhibition ([19]; measured here: cisplatin combination, at 0.5 µM): -40.8%
inhibition ([19]; measured here: cisplatin combination, at 5 µM): -24%
